Compounds with a hit are over-represented: about 7.4% of the library has one in this group of screens.
Rab9 prom act: qHTS Assay for Rab9 Promoter Activators; AID 485297, 2010; Huh7 Rab9 promoter-luciferase reporter, luminescence, 24 h; 320,000 compounds, 2.8% hits; Potency, µM (doses to about 9.22 µM), usual class: activators; further: nearly all actives have a fitted effect of over 60% in size
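Huh7 cells stably carrying Rab9 promoter–luciferase reporter, plated 1500 cells/well, compound added after 2 h and incubated 24 h at 37 °C; luciferase luminescence then read after 10 min with detection reagent.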
FLuc counter: qHTS profiling assay for firefly luciferase inhibitor/activator using purifed enzyme and Km concentrations of substrates (counterscreen for miR-21 project) | Luciferin 4-monooxygenase (Photinus pyralis), P08659 | purified FLuc, Km substrates, luminescence inhibition | Potency, µM (highest dose often 57.5 µM), hits mostly inhibitors | 360,000 compounds, 6.9% hits; further: nearly all actives have a fitted effect of over 55% in size
Target sequence (P08659 whole entry, looked up): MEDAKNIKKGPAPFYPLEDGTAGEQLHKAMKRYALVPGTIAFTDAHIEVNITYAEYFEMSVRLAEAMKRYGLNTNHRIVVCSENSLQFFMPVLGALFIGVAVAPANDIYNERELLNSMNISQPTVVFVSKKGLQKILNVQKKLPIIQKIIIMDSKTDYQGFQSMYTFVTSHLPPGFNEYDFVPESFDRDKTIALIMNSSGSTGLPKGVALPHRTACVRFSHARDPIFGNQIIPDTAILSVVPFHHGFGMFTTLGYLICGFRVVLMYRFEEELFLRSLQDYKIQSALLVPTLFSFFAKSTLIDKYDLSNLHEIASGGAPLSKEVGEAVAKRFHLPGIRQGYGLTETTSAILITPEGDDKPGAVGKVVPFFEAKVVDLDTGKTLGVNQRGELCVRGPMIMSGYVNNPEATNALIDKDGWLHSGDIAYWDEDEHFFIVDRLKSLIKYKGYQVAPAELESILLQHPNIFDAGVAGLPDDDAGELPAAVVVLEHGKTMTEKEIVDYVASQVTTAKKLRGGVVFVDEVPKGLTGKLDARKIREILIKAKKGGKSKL
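Purified P. pyralis luciferase (10nM final) with 10uM D-luciferin and 10uM ATP (Km levels) in 50mM Tris acetate pH 7.5, 10mM Mg acetate, 0.01% Tween-20, 0.05% BSA; qHTS 6-point titration, ~60 µM downward; luminescence read.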
NPC1 promoter act: qHTS Assay for NPC1 Promoter Activators. Potency, µM (top dose mostly 9.22 µM), usual class: activators. Huh7 NPC1 promoter luciferase reporter, 24 h. 320,000 compounds, 2.4% hits. AID 485313, 2010; further: nearly all actives have a fitted effect of over 60% in size
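Readout is luciferase luminescence, reflecting NPC1 promoter activation in stably transfected Huh7 cells after 24 h compound exposure at 37 °C in reduced-serum medium with 10% FBS.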
SMN2 splice up: qHTS Assay for Enhancers of SMN2 Splice Variant Expression | 210,000 compounds, 2.8% hits | Potency, µM (titrated, usually from 46.1 µM), most hits filed as activators | HEK293 SMN2-luciferase splicing reporter, luminescence, 30-36 h | AID 1458, 2008; further: nearly all actives have a fitted effect of over 55% in size
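HEK293 cells carry an SMN2 minigene-luciferase reporter in which exon 7 inclusion puts luciferase in frame. Cells were seeded at 2000 cells/well, attached for 10-12 hours, then exposed to compounds for 30-36 hours at 37C before ONE-Glo luminescence.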
ELG1 genotox: qHTS screen for small molecules that induce genotoxicity in human embryonic kidney (HEK293T) cells expressing luciferase-tagged ELG1 | HEK293T ELG1-luciferase reporter, luminescence, 16 h | Potency, µM (series often up to 46 µM), usual class: activators | 330,000 compounds, 1.3% hits | AID 504466, 2011; further: nearly all actives have a fitted effect of over 60% in size
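Cells (2,000/well) expressing the ELG1-luciferase fusion are dosed by pin tool and kept 16 hr at 37 °C, 5% CO2. Signal comes from ONE-Glo luciferase reagent after 30 min at room temperature.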
Hits are given with their value; 0 = inactive; ? = inconclusive; - = no result given; [ ] = remark or other dose. The call rests on the fitted dose curve; in most records, active means well fitted curve in the direction sought with a large enough effect; inconclusive means small, poorly fitted or top-dose-only effect, or another doubt; inactive means no such curve, though single readings can be large; an effect the other way counts as inactive or inconclusive.

SMILES	Rab9 prom act	FLuc counter	NPC1 promoter act	SMN2 splice up	ELG1 genotox
CNC(=O)Oc1ccc(C(=O)N2c3ccccc3NC(=O)C2C)cc1 (centres undefined)	0	0	0	-	0
NC(=O)c1cccc(-c2cccc(OC(=O)NC3CCCCC3)c2)c1	0	?	0	-	0
O=c1[nH]c(O)c(N=Nc2ccc(S(=O)(=O)N3CCOCC3)cc2)c(=O)[nH]1	0	0	0	0	0
O=c1[nH]c(O)c(N=Nc2ccc3c(c2)OCCO3)c(=O)[nH]1	0	1.5µM	0	0	?
CC1=NN(c2ccccc2)C(=O)C1/C=C1\C(=O)NC(=O)N(c2cc(C)cc(C)c2)C1=O (centres undefined)	0	9.53µM	0	0	0
Oc1cc(Cl)cc(Cl)c1	-	-	-	0	-
Cc1ccccc1N1C(=O)/C(=C/c2ccco2)C(=O)NC1=S	0	23.9µM	0	-	0
COc1ccc(-c2cc(=Nc3cccc(C(=O)O)c3)c3cc(C)ccc3o2)cc1	?	9.53µM	0	-	5.8µM
CNC(=O)Oc1cccc(-c2cn3cc(OC(=O)NC)ccc3n2)c1	?	3.8µM	3.5µM	13µM	21µM
O=C(C1CC(c2ccccc2O)=NO1)N1CCC2(CC1)OCCO2 (centres undefined)	?	10.7µM	3.55µM	?	16.4µM
CNC(=O)Oc1ccc2c(c1)C(=O)c1ccccc1CO2	0	10.7µM	0	0	0
COc1cccc(OCc2cc(C(=O)N3C[C@H]4C[C@@H](C3)c3cccc(=O)n3C4)no2)c1	4µM	17µM	3.2µM	-	18µM
COc1ccc(C(=O)CCNc2ccc(F)cc2)cc1	2.8µM	?	?	-	?
CCOc1ccc(-c2cc(C(=O)N3CCN(c4cccc(C(F)(F)F)c4)CC3)c3ccccc3n2)cc1	-	2.4µM	-	-	-
COc1ccccc1-n1c(-c2ccc(C)cc2)nc2ccccc2c1=O	0	13µM	0	-	0
Cc1cc(C)cc(N2C(=O)NC(=O)/C(=C\C=C\c3ccco3)C2=O)c1	0	?	0	0	0
COc1cccc(-n2c(=S)[nH]c3ccccc3c2=O)c1	0	0	0	0	0
Cc1ccc(-c2nn(Cc3ccccc3)cc2C=O)cc1	3.55µM	19µM	?	?	0
COc1cc2c(cc1OC)[C@]13CC[N@+]4(C)CC5=CCO[C@H]6CC(=O)N2[C@@H]1C6[C@@H]5C[C@]34O (some centres undefined)	-	-	-	0[9.22 µM]	-
Oc1c(Cl)cc(Cl)cc1Cl	-	-	-	0	-
O=C(/C=C/c1ccccc1)C1C(=O)c2ccccc2C1=O	2.24µM	0.379µM	3.98µM	10µM	0
CC(=O)n1cc(C=C2C(=O)NC(=O)NC2=O)c2ccccc21	0	15.1µM	0	-	0[9.26 µM]
Cc1cc(/C=C2\C(=O)NC(=O)N(c3ccc(F)cc3)C2=O)c(C)n1-c1cccc(C(=O)O)c1	0	?	0	-	0
Cc1ccc(O)cc1C	-	-	-	0	-
CC(C)C[C@H]1C(=O)N2CCCC2[C@]2(O)O[C@](NC(=O)[C@@H]3C=C4c5cccc6[nH]c(Br)c(c56)C[C@H]4N(C)C3)(C(C)C)C(=O)N12 (some centres undefined)	-	-	-	0	-
SMILES	Rab9 prom act	FLuc counter	NPC1 promoter act	SMN2 splice up	ELG1 genotox
COc1ccc(/C=C2/C(=O)NC(=O)N(c3ccc(C)c(C)c3)C2=O)cc1CN1C(=O)c2ccccc2C1=O	0	0	0	0	0
Cc1cc(C=C2C(=O)N(C)C(=S)N(C)C2=O)c(C)n1C1CCCC1	0	2.39µM	0	0	?
Cn1cc(C=C2C(=O)NC(=O)NC2=O)c2ccccc21	0	0	0	-	0
Cc1ccc2scc(N3CCN(C)CC3)c(=O)c2c1	-	12µM	-	-	-
CC1=C2C(=O)[C@@H]3[C@@H](CC=C4C[C@@H](O)CC[C@@]43C)[C@H]2CC[C@@]12O[C@H]1C[C@H](C)CN[C@H]1[C@@H]2C	-	-	-	0[9.22 µM]	-
COc1ccc(C(=O)C(C)(C)NO)cc1	0	0	0	0	0
C=CC(N)=O	-	-	-	0	-
CCC12CCN(CC3CC3)CC1Oc1c(C)cccc12 (centres undefined)	-	0	-	-	-
Cc1cc(C)cc(N2C(=O)NC(=O)/C(=C\c3cc(C)n(C)c3C)C2=O)c1	0	0	0	0	0
O=c1ccc2cc(O[C@H]3OC(CO)C(O)C(O)C3O)c(O)cc2o1 (some centres undefined)	-	-	-	0	-
COC(C)(C)C	-	-	-	0	-
Cc1noc(C(=O)Nc2sc3c(c2C#N)CCC3)c1Cl	0	15µM	0	0	0
[O-]/[N+](=C/c1cccnc1)c1ccc(Br)cc1	2.8µM	0[2.3 µM]	5.6µM	13µM	?
Cc1cc(C(=O)N=Nc2c(O)n(C)c3ccccc23)c(C)o1	3.55µM	2.69µM	2.51µM	7.08µM	7.31µM
COc1ccc(OC(=O)Nc2ccccc2)cc1	0	?	0	?	?
COc1ccc(C(=O)Nc2nnc(S(=O)(=O)N(CC(C)C)c3ccc(C)cc3)s2)cc1OC	-	8.49µM	-	-	-
CCC12CCN(Cc3ccc(F)cc3)CC1Oc1c(O)cccc12 (centres undefined)	-	0	-	-	-
Cc1nc2ccccc2cc1C[N+]12CN3CN(CN(C3)C1)C2	-	-	-	0[9.22 µM]	-
COc1ccc2c(c1)NP(=S)(Oc1ccccc1)N2 (centres undefined)	0	6.75µM	0	-	?
CCOc1ccc(C(=O)N2CCC(c3noc(-c4ccc(S(=O)(=O)N5CCCC5)cc4)n3)CC2)cc1	-	0	-	0	-
Cc1cc(/C=C2/C(=O)NC(=O)N(C)C2=O)c(C)n1-c1ccccc1	0	1.1µM	0	0	0
O=C(CN1CCCCC1)c1ccccc1Cl	0	19µM	0	0	0
CCOc1ccc(-c2cn3c(n2)sc2cc(C(=O)N4CCCC(C)C4)ccc23)cc1 (centres undefined)	-	4.26µM	-	0	-
O=c1[nH]c(=S)[nH]c(O)c1N=Nc1cc2c(cc1[N+](=O)[O-])OCO2	0	?	0	0	0
ClP(Cl)(Cl)(Cl)Cl	-	-	-	0	-
[N-]=[N+]=NCC(=O)c1c[nH]c(=O)[nH]c1=O	-	-	-	0[9.22 µM]	-
O=C(Nc1ccc(F)cc1)Oc1ccc[nH]c1=O	0	19µM	0	-	0
O=C(CN1CCCCC1)c1ccccc1F	0	0	0	0	0
Cc1ncc([N+](=O)[O-])n1CCN=[N+]=[N-]	-	-	-	0[9.22 µM]	-
